Measured values published in PubChem BioAssay (NCATS).
Results filed as inconclusive are left out. Calls of active or inactive are those of the source. Calls follow the shape of the dose curve; as a rule, active = well fitted inhibition curve with a large enough effect; inconclusive = small, poorly fitted or top-dose-only effect; inactive = no such curve, though single readings can be large or run the other way.

Target: N-terminal Xaa-Pro-Lys N-methyltransferase 1 (Homo sapiens) (UniProt Q9BV86)
Test: qHTS Assay for Inhibitors of N-terminal methyltransferase 1 (NTMT1): LOPAC validation of the NTMT1 SAHH-coupled ThioGlo3 Assay (AID 1347143);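 also: SAH from peptide methylation measured as thiol fluorescence via SAHH coupling and ThioGlo3; nearly all actives have a fitted effect of over 70% in size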; as to activity change, negative = inhibition: % is scaled to controls: 0 for no effect and ±100 for the full control effect
Conditions: recombinant NTMT1, SAHH-coupled ThioGlo3 fluorescence; series mostly up to 114 µM; activity change, negative = inhibition: at the top concentration
Procedure, shortened: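 NTMT1 125nM + cpds (various conc.), 1 min RT; add SAM 100uM/SAHH 10uM/ThioGlo3 15uM (addition mix). SAHH-coupled thiol detection, Ex340/Em450, t0 and 30 min RT; signal normalized to background. LOPAC 1280-cpd pilot.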
Potency is read from the fitted curve at half-maximal effect.

Sequence of N-terminal Xaa-Pro-Lys N-methyltransferase 1 (Homo sapiens) (Q9BV86 whole entry, looked up): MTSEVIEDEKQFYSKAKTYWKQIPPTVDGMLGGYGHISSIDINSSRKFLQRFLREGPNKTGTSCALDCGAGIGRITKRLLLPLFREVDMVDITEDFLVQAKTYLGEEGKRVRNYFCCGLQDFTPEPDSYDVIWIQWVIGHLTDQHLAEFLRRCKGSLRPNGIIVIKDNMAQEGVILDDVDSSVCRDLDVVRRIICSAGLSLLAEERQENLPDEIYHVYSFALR

| SMILES | activity change, negative = inhibition | Potency |
| --- | --- | --- |
| S=C(S)OC1CC2CC1C1CCCC21 (stereo unspecified) | 39.5% (inactive) | – |
| Cc1cc(NC2CCCCC2)nc(-n2nc(C)cc2C)n1 | -24.8% (inactive) | – |
| Cn1c(=O)c2[nH]c(-c3ccccc3)nc2n(C)c1=O | – | 79.4 µM (active) |
| CC(=O)/C=C1\C(=O)N(C)c2ccccc21 | – | 28.2 µM (active) |
| Nc1nc2ccc(Cl)cc2n2c(-c3ccccc3)nnc12 | 9.51% (inactive) | – |
| CC(C)(C)c1ccc(S(=O)(=O)/C=C/C#N)cc1 | – | 4.47 µM (active) |
| C=C[C@H]1CN2CC[C@@H]1C[C@@H]2[C@@H](O)c1ccnc2ccc(OC)cc12 | – | 56.2 µM (active) |
| CN1[C@@H](CC(=O)c2ccccc2)CCC[C@H]1C[C@H](O)c1ccccc1 | -17.7% (inactive) | – |
| CN1C2CCC1CC(OC(=O)C(O)c1ccccc1)C2 (stereo unspecified) | -16.5% (inactive) | – |
| O=Nc1ccc2oc(=O)ccc2c1 | – | 4.47 µM (active) |
| C=CC(N)CCC(=O)O (stereo unspecified) | -18.8% (inactive) | – |
| CN1C2CC(OC(=O)[C@H](CO)c3ccccc3)CC1C1OC12 (stereo partly specified) | -10.9% (inactive) | – |
| CC1(C)CCC=[N+]1[O-] | -15.8% (inactive) | – |
| CO[C@H]1O[C@@H]2O[C@]3(C)CC[C@@H]4[C@@H](C)CC[C@H]([C@H]1C)[C@]24OO3 | -21.1% (inactive) | – |
| CCCN(CC1CC1)c1nc(C)nc(Nc2c(Cl)cc(Cl)cc2Cl)c1Cl | 30.1% (inactive) | – |
| NCCCS(=O)(=O)O | -19.2% (inactive) | – |
| CCCC(CCC)C(=O)OC1CC2CCC(C1)[N+]2(C)C (stereo unspecified) | -15.5% (inactive) | – |
| CN(C)CCC(c1ccc(Cl)cc1)c1ccccn1 (stereo unspecified) | -10.4% (inactive) | – |
| CC(=O)N[C@H](C(=O)O)C(C)(C)SN=O | -22.8% (inactive) | – |
| COc1cc(SC)ccc1C(=O)N1CCC(Cc2ccccc2)CC1 | -11.8% (inactive) | – |
| N[C@@H](CC(=O)O)C(=O)O | -7.62% (inactive) | – |
| N#C/C(=C\c1ccc(-c2cc(Cl)ccc2Cl)o1)C(=O)Nc1cccc2ncccc12 | – | 56.2 µM (active) |

Test system: Zika virus NS2B-NS3 protease (unlinked)
Test: Optimization of GU AMC qHTS for Zika virus inhibitors: Unlinked NS2B-NS3 protease assay (AID 1347151); also: nearly all actives have a fitted effect of over 80% in size;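 as to activity change, negative = inhibition: 0% = no-inhibitor control and -100% = no-enzyme control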
Conditions: recombinant ZIKV NS2B-NS3 protease, fluorogenic AMC substrate; series mostly up to 52.5 µM; activity change, negative = inhibition: at the top concentration
Procedure, shortened: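 Noncovalent complex of NS2B hydrophilic domain and NS3 protease domain, 25 nM final, in 10 mM Tris-HCl pH 8.0, 0.01% Tween 20. AMC fluorescence change over 15 min at room temperature was fitted to a 4-parameter Hill equation.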

| SMILES | activity change, negative = inhibition | Potency |
| --- | --- | --- |
| CC(C)Cc1ccc([C@H](C)C(=O)O)cc1 | -3.16% (inactive) | – |
| COCCOc1cc2nc[nH]c(=O)c2cc1OCCOC | -7.81% (inactive) | – |
| CC(C)NC[C@@H](O)c1ccc(O)c(O)c1 | 7.14% (inactive) | – |
| CCOC(=O)C1=C(C)NC(C)=C(C(=O)OCC)C1c1c(F)c(F)c(F)c(F)c1F | – | 23.8 µM (active) |
| NC(CCCP(=O)(O)O)C(=O)O (stereo unspecified) | 2.29% (inactive) | – |
| CN[C@H](CC(C)C)C(=O)N[C@H]1C(=O)N[C@@H](CC(N)=O)C(=O)N[C@H]2C(=O)N[C@H]3C(=O)N[C@H](C(=O)N[C@H](C(=O)O)c4cc(O)cc(O)c4-c4cc3ccc4O)[C@H](O)c3ccc(c(Cl)c3)Oc3cc2cc(c3O[C@@H]2O[C@H](CO)[C@@H](O)[C@H](O)[C@H]2O[C@H]2C[C@](C)(N)[C@H](O)[C@H](C)O2)Oc2ccc(cc2Cl)[C@H]1O | -1.17% (inactive) | – |
| c1cnc2c(c1)ccc1cccnc12 | 0.268% (inactive) | – |
| O=C(/C=C/c1ccc(O)cc1)c1ccc(O)cc1O | 2.11% (inactive) | – |
| O=C(CCCCCN1CCN(c2ccccc2-c2ccccc2)CC1)NC1CCCc2ccccc21 (stereo unspecified) | – | 23.8 µM (active) |
| CCNC(=O)[C@H]1O[C@@H](n2cnc3c(N)nc(NCCc4ccc(CCC(=O)O)cc4)nc32)[C@H](O)C1O (stereo partly specified) | -26.5% (inactive) | – |
| COC1=C(OC)C(=O)c2ccccc2C1=O | -20.1% (inactive) | – |
| Nc1ccn([C@H]2O[C@H](CO)[C@@H](O)C2(F)F)c(=O)n1 | -0.75% (inactive) | – |
| CC1CN(S(=O)(=O)c2cccc3cnccc23)CCN1 (stereo unspecified) | 1.6% (inactive) | – |
| NCCSSCCN | 7.93% (inactive) | – |
| CN=c1nc(-c2ccccc2)n(-c2ccccc2)s1 | 0.576% (inactive) | – |
| S=C(S)OC1CC2CC1C1CCCC21 (stereo unspecified) | -8.03% (inactive) | – |
| Cc1cc(NC2CCCCC2)nc(-n2nc(C)cc2C)n1 | -9.89% (inactive) | – |
| Cn1c(=O)c2[nH]c(-c3ccccc3)nc2n(C)c1=O | – | 4.74 µM (active) |
| CC(=O)/C=C1\C(=O)N(C)c2ccccc21 | 6.75% (inactive) | – |
| Nc1nc2ccc(Cl)cc2n2c(-c3ccccc3)nnc12 | -10% (inactive) | – |
| CC(C)(C)c1ccc(S(=O)(=O)/C=C/C#N)cc1 | 5.99% (inactive) | – |
| C=C[C@H]1CN2CC[C@@H]1C[C@@H]2[C@@H](O)c1ccnc2ccc(OC)cc12 | – | 26.7 µM (active) |
| CN1[C@@H](CC(=O)c2ccccc2)CCC[C@H]1C[C@H](O)c1ccccc1 | 3.04% (inactive) | – |
| CN1C2CCC1CC(OC(=O)C(O)c1ccccc1)C2 (stereo unspecified) | 0.319% (inactive) | – |
| O=Nc1ccc2oc(=O)ccc2c1 | -5.26% (inactive) | – |
| C=CC(N)CCC(=O)O (stereo unspecified) | -5.49% (inactive) | – |
| CN1C2CC(OC(=O)[C@H](CO)c3ccccc3)CC1C1OC12 (stereo partly specified) | -0.583% (inactive) | – |
| CC1(C)CCC=[N+]1[O-] | 4.49% (inactive) | – |
| CO[C@H]1O[C@@H]2O[C@]3(C)CC[C@@H]4[C@@H](C)CC[C@H]([C@H]1C)[C@]24OO3 | 7.24% (inactive) | – |
